Measurements: PubChem BioAssay AID1159580 (chemical genetic matrix, 2015)
“And” between values parts separate entries of the source, which are not always exact repeats. Identical values can stand only once. Out of some 5,500 compounds screened, about 2,000 (36%) were called active. Another 18% or so got no clear call; they are omitted. Rule as the data show it: active = normalized growth mostly below about 0.91 (no sharp cut-off); inconclusive = no clear call, values can overlap the other calls; inactive = mostly above about 0.92. Some of the results follow.

Experiment: chemical genetic growth profiling, strain panel (AID 1159580);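 also: tested at 20 µM; growth read once vehicle control cultures reached saturation at 30 °C; 1 = growth at the plate median or of vehicle wells; lower values mean less growth of the strain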
Conditions: S. cerevisiae deletion strains, growth OD

Measured: normalized growth

CC[C@H](CCC(C)[C@H]1CCC2C3CCC4C[C@@H](O)CC[C@]4(C)C3CC[C@@]21C)C(C)C (stereo partly drawn)
inactive: locus YAL013W, strain DEP1, stronger effect = lower value 1.01 | locus YAL021C, strain ccr4, stronger effect = lower value 0.968 | locus YAL026C, strain drs2, stronger effect = lower value 0.955 | locus YAL030W, strain snc1, stronger effect = lower value 0.985 | locus YBL061C, strain skt5, stronger effect = lower value 0.988 | locus YBR009C, strain hhf1, stronger effect = lower value 0.983 | locus YBR021W, strain FUR4, stronger effect = lower value 0.993 | locus YBR023C, strain chs3, stronger effect = lower value 0.988 | locus YBR171W, strain sec66, stronger effect = lower value 0.976 | locus YBR229C, strain ROT2, stronger effect = lower value 0.999 | locus YBR231C, strain swc5, stronger effect = lower value 1.01 | locus YBR279W, strain paf1, stronger effect = lower value 0.983 | locus YCL011C, strain gbp2, stronger effect = lower value 0.986 | locus YCL016C, strain dcc1, stronger effect = lower value 0.992 | locus YCL029C, strain bik1, stronger effect = lower value 1.03 | locus YCL061C, strain MRC1, stronger effect = lower value 0.99 | locus YCL069W, strain vba3, stronger effect = lower value 0.971 | locus YCR088W, strain abp1, stronger effect = lower value 0.988 | locus YDL005C, strain med2, stronger effect = lower value 0.975 | locus YDL035C, strain GPR1, stronger effect = lower value 1.01 | locus YDL040C, strain nat1, stronger effect = lower value 0.991 | locus YDL074C, strain BRE1, stronger effect = lower value 1 | locus YDL101C, strain DUN1, stronger effect = lower value 1.01 | locus YDL185W, strain tfp1, stronger effect = lower value 1.02 | locus YDL192W, strain arf1, stronger effect = lower value 1.02 | locus YDR001C, strain nth1, stronger effect = lower value 0.984 | locus YDR069C, strain doa4, stronger effect = lower value 0.977 | locus YDR101C, strain arx1, stronger effect = lower value 1.01 | locus YDR137W, strain rgp1, stronger effect = lower value 0.973 | locus YDR159W, strain sac3, stronger effect = lower value 0.975 | locus YDR162C, strain NBP2, stronger effect = lower value 1.02 | locus YDR195W, strain ref2 0.946 | locus YDR297W, strain sur2, stronger effect = lower value 0.993 | locus YDR318W, strain mcm21, stronger effect = lower value 1.01 | locus YDR334W, strain swr1, stronger effect = lower value 0.972 | locus YDR335W, strain msn5, stronger effect = lower value 0.984 | locus YDR388W, stronger effect = lower value 1.01 | locus YDR392W, strain spt3, stronger effect = lower value 0.932 | locus YDR502C, strain sam2, stronger effect = lower value 1.01 | locus YEL003W, strain gim4, stronger effect = lower value 0.991 | locus YEL037C, strain rad23, stronger effect = lower value 0.948 | locus YEL061C, strain CIN8 (second series), stronger effect = lower value 0.975 | locus YEL061C, strain CIN8, stronger effect = lower value 1.01 | locus YER015W, strain faa2, stronger effect = lower value 0.995 | locus YER016W, strain bim1, stronger effect = lower value 0.992 | locus YER110C, stronger effect = lower value 1.01 | locus YER111C, strain swi4, stronger effect = lower value 0.992 | locus YER155C, strain BEM2 (second series), stronger effect = lower value 0.987 | locus YER155C, strain BEM2, stronger effect = lower value 1.01 | locus YER167W, strain BCK2, stronger effect = lower value 1 | locus YFR010W, strain ubp6, stronger effect = lower value 0.964 | locus YGL078C, strain dbp3, stronger effect = lower value 1.02 | locus YGL086W, strain mad1, stronger effect = lower value 0.997 | locus YGL167C, strain pmr1, stronger effect = lower value 0.999 | locus YGL173C, strain kem1, stronger effect = lower value 0.999 | locus YGL227W, strain vid30, stronger effect = lower value 0.992 | locus YGL240W, strain doc1, stronger effect = lower value 0.988 | locus YGL248W, strain PDE1, stronger effect = lower value 1.01 | locus YGL253W, strain hxk2, stronger effect = lower value 0.997 | locus YGR135W, strain pre9, stronger effect = lower value 1.01 | locus YGR252W, strain gcn5, stronger effect = lower value 0.998 | locus YHR013C, strain ard1, stronger effect = lower value 0.968 | locus YHR027C, strain rpn1, stronger effect = lower value 0.982 | locus YHR030C, strain SLT2, stronger effect = lower value 1.01 and 1.06 | locus YHR079C, strain IRE1 (second series), stronger effect = lower value 1.01 | locus YHR079C, strain IRE1, stronger effect = lower value 1.03 | locus YHR094C, strain hxt1, stronger effect = lower value 1.01 | locus YHR129C, strain ARP1, stronger effect = lower value 1.01 | locus YHR142W, strain chs7, stronger effect = lower value 1.01 | locus YHR200W, strain rpn10, stronger effect = lower value 1.01 | locus YIL066C, strain RNR3, stronger effect = lower value 1.01 | locus YIL073C, strain SPO22, stronger effect = lower value 1.03 | locus YIL125W, strain kgd1, stronger effect = lower value 1.01 | locus YIR030C, strain dcg1, stronger effect = lower value 1 | locus YJL092W, strain hpr5, stronger effect = lower value 0.982 | locus YJL095W, strain BCK1 (second series), stronger effect = lower value 1 | locus YJL095W, strain BCK1, stronger effect = lower value 0.997 and 0.966 | locus YJL115W, strain asf1, stronger effect = lower value 0.982 | locus YJL129C, strain trk1, stronger effect = lower value 0.985 | locus YJL134W, strain LCB3, stronger effect = lower value 1 | locus YJL154C, strain vps35, stronger effect = lower value 0.978 | locus YJL164C, strain tpk1, stronger effect = lower value 0.997 | locus YJL166W, strain qcr8, stronger effect = lower value 1.06 | locus YJL168C, strain set2, stronger effect = lower value 1 | locus YJL187C, strain SWE1 (second series), stronger effect = lower value 1 | locus YJL187C, strain SWE1, stronger effect = lower value 0.981 | locus YJR043C, strain POL32, stronger effect = lower value 1.03 | locus YJR066W, strain TOR1, stronger effect = lower value 0.991
